Consider 5 compounds from PubChem BioAssay.

Activity calls are given as the source filed them. Unless noted, how the calls were made is not given here.

In experiment [1] the test system is Wnt5a (protein binding on small-molecule microarray). Nature of the experiment: Wnt5a binders on small-molecule microarray, primary screen, biophysical, 635/667 nm fluorescence (AID 1142).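 Further: fluorescence read at 667 nm with signal to noise per printed feature.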 The settings on record: 635 nm fluorescence, higher = more signal.
Experiment [2] in a line: cell viability in Huh7 cells, primary screen, cytotoxicity control for HCV replication inhibitor project, CellTiter-Glo luminescence, basal, 48 h (AID 1143).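 Further: Huh7 hepatoma cells carrying a hepatitis C replication reporter with no stimulus; test concentration not given here.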 The settings on record: Huh7 HCV replicon, higher = more signal, called active from +8 up or from −8 down. A general note: In ATP-based viability assays light output follows the ATP content of the culture.
A short description of experiment [3]: P. aeruginosa biofilm formation inhibitors, primary screen, PAO1 strain, BacTiter-Glo luminescence, LB-PBS (AID 1144). The settings on record: 12 h, higher = more signal.
Experiment [4] in a line: CREB reporter modulators without forskolin, primary screen, cell-based, PC12, CRE-LacZ reporter, unstimulated (AID 1145). As to conditions: no forskolin, luminescence, 4.5 h, higher = more signal, called active from +8 up or from −8 down.
Experiment [5] is described as follows: CREB reporter modulators under forskolin, primary screen, cell-based, PC12, CRE-LacZ reporter, forskolin-stimulated (AID 1146).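 Further: PC12 cells with 6xCRE LacZ reporter stimulated by forskolin 10 µM; beta-galactosidase reporter signal reflecting CREB driven transcription.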 As to conditions: luminescence, 4.5 h, higher = more signal, called active from +8 up or from −8 down.
Experiment [6] concerns the target Streptavidin (Streptomyces avidinii) (UniProt P22629). Briefly: streptavidin binders on small-molecule microarray, primary screen, artefact control for SMM compound annotation, biophysical, 635/667 nm fluorescence (AID 1147).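 Further: signal reflects streptavidin binding to arrayed compounds as a control protein.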 As to conditions: streptavidin binding, higher = more signal.
Experiment [7] can be described thus: small-molecule binders of probe aInhba, primary screen, biochemical, small-molecule microarray, 635/667 nm fluorescence (AID 1148).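 Further: score merges 667nm spot fluorescence with signal-to-noise for antibody binding to printed compounds.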 As to conditions: higher = more signal.
Experiment [8] concerns the target Torsin-1A (Homo sapiens) (UniProt O14656). Briefly: torsin A binders from cell lysate, primary screen, small-molecule microarray, wild-type, 635/667 nm (AID 1149). As to conditions: COS7 hTOR1A-WT lysate, 635 nm fluorescence, higher = more signal.
Experiment [9] has the same target. Nature of the experiment: small-molecule binders of mutant TOR1A in lysate, primary screen, cell lysate, small-molecule microarray, COS7 lysate, 635/667 nm fluorescence (AID 1150).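 Further: score pools 667 nm emission and signal to noise measuring lysate protein binding.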 The settings on record: COS7 hTOR1A mutant lysate, 635 nm fluorescence, higher = more signal.
The test system of experiment [10] is Sonic hedgehog protein (Shh). Nature of the experiment: small-molecule binders of Shh protein, primary screen, biochemical, small-molecule microarray, 635/667 nm fluorescence (AID 1151).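 Further: Shh protein binding to compounds spotted on small-molecule microarray slides; score combines spot fluorescence intensity with signal-to-noise across triplicate slides.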 The settings on record: small-molecule microarray binding, 635 nm fluorescence; higher = more signal.
Experiment [11] in a line: E. coli DRC41 culture turbidity changes, primary screen, E. coli filamentation inducer project, strain DRC41, OD650, 48 h (AID 1152).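 Further: E. coli MC1000 strain DRC41 lacking acrAB efflux pump and sulA.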 The settings on record: E. coli DRC41 (acrAB sulA), higher = more signal, called active from +8 up or from −8 down.
Experiment [12] can be described thus: small-molecule binders of probe aLefty1, primary screen, biochemical, small-molecule microarray, 635/667 nm fluorescence (AID 1153).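 Further: score merges spot fluorescence with signal-to-noise ratio from the scanned slide images.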 As to conditions: higher = more signal.
Experiment [13] in a line: PSAC antagonists in infected red cells, primary screen, cell-based, P. falciparum Indochina, OD700, 1 h (AID 1154). As to conditions: P. falciparum Indochina infected RBC osmotic lysis, higher = more signal, called active from +8 up or from −8 down.
A short description of experiment [14]: PSAC antagonists in infected red cells, primary screen, cell-based, P. falciparum Indochina, OD700, 2 h (AID 1155).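 Further: lysis reports solute entry through the parasite surface anion channel PSAC; channel blockers reduce lysis of infected cells.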 The settings on record: P. falciparum Indochina infected erythrocytes, osmotic lysis OD700; higher = more signal, called active from +8 up or from −8 down.
Experiment [15] in a line: osmotic lysis modulators in infected erythrocytes, primary screen, PSAC antagonist project, cell-based, P. falciparum Indochina, OD700, 3 h (AID 1156). As to conditions: higher = more signal, called active from +8 up or from −8 down.
Experiment [16] in a line: PSAC antagonists in infected red cells, primary screen, cell-based, P. falciparum Indochina, OD700, 18 h (AID 1157). The settings on record: P. falciparum Indochina infected erythrocytes, osmotic lysis OD700, 18 h; higher = more signal, called active from +8 up or from −8 down.
The nature of experiment [17]: modulators of S6 phosphorylation in cells, primary screen, cell-based, A549, cytoblot, luminescence, serum-stimulated (AID 1158).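 Further: serum-stimulated A549 lung adenocarcinoma cells; signal is phosphorylated S6 detected by cytoblot immunostaining with HRP secondary.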 As to conditions: A549 phospho-S6 cytoblot, 5 h, higher = more signal.
Experiment [18] deals with NADPH oxidase 2 (Homo sapiens) (UniProt P04839). Nature of the experiment: NOX2-dependent H2O2 signal modulators, primary screen, NOX inhibitor project, cell-based, HEK293-NOX2, PMA-stimulated, Amplex Red fluorescence (AID 1159). Further: test concentration not given here. As to conditions: 45 min, higher = more signal, called active from +8 up or from −8 down.
Experiment [19] deals with NADPH oxidase 4 (Homo sapiens) (UniProt Q9NPH5). Briefly: NOX4-dependent H2O2 signal modulators, primary screen, NOX inhibitor project, cell-based, HEK293-NOX4, tetracycline-induced, Amplex Red fluorescence (AID 1160). As to conditions: 45 min, higher = more signal, called active from +8 up or from −8 down.
Experiment [20] addresses NADPH oxidase 5 (Homo sapiens) (UniProt Q96PH1). Nature of the experiment: NOX5-dependent H2O2 signal modulators, primary screen, NOX inhibitor project, cell-based, HEK293-NOX5, Amplex Red fluorescence (AID 1161). The settings on record: HEK293-NOX5, ionomycin, 45 min, higher = more signal.

Chain of NADPH oxidase 4 (Homo sapiens) (Q9NPH5 whole entry, looked up): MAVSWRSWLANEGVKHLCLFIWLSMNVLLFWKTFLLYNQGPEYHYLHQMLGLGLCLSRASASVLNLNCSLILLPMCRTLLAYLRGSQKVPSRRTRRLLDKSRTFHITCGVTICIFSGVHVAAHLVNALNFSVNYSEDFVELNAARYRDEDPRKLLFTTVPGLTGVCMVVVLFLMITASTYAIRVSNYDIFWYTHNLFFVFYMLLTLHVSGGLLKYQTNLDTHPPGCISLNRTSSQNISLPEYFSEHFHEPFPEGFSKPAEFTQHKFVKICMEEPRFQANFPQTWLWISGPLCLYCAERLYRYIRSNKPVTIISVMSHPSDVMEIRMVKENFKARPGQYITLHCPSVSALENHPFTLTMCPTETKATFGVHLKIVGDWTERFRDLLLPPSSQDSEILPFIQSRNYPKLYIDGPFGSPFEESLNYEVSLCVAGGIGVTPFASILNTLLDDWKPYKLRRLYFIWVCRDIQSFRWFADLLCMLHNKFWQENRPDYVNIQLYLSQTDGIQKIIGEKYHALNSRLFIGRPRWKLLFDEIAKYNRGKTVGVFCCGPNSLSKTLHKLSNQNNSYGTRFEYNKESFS
Chain of NADPH oxidase 5 (Homo sapiens) (Q96PH1 whole entry, looked up): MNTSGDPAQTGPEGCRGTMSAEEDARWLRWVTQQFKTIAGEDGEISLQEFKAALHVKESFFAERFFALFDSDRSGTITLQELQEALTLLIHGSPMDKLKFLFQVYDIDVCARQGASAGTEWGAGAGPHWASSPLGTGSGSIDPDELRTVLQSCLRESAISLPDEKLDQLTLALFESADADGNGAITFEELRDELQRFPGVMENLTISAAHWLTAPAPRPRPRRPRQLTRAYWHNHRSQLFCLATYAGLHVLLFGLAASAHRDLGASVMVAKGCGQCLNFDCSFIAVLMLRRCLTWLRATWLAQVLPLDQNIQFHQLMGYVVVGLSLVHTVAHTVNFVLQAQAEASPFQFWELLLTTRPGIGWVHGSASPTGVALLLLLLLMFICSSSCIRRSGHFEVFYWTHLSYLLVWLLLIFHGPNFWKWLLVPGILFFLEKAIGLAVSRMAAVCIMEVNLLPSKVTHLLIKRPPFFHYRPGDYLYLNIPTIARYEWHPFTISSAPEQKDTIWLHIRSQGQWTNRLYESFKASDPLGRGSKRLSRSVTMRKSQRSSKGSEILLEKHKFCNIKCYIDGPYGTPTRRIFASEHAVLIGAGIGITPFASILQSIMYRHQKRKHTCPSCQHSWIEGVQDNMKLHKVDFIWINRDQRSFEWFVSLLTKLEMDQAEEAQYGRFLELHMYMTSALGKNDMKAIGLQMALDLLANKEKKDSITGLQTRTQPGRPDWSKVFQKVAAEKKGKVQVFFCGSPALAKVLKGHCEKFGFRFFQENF
Chain of Streptavidin (Streptomyces avidinii) (P22629 whole entry, looked up): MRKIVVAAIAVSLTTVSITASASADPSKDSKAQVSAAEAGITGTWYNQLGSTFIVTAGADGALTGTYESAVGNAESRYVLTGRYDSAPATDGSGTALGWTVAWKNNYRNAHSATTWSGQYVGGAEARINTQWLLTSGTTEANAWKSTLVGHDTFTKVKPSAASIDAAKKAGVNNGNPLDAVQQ
Chain of NADPH oxidase 2 (Homo sapiens) (P04839 whole entry, looked up): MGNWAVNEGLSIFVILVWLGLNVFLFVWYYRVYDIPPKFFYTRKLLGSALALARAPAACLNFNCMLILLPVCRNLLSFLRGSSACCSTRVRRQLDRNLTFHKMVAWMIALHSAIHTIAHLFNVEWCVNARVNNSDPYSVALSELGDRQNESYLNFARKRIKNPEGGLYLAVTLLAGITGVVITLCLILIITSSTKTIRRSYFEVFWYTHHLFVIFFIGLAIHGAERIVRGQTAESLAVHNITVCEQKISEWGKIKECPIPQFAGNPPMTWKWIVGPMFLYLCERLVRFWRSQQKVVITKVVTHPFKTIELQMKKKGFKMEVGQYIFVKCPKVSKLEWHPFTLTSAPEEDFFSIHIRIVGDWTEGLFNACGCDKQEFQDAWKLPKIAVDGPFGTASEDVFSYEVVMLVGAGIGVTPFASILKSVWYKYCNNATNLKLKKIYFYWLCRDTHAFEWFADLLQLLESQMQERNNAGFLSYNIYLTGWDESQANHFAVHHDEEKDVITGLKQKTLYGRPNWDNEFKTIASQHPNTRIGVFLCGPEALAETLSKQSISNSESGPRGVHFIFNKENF
Chain of Torsin-1A (Homo sapiens) (O14656 whole entry, looked up): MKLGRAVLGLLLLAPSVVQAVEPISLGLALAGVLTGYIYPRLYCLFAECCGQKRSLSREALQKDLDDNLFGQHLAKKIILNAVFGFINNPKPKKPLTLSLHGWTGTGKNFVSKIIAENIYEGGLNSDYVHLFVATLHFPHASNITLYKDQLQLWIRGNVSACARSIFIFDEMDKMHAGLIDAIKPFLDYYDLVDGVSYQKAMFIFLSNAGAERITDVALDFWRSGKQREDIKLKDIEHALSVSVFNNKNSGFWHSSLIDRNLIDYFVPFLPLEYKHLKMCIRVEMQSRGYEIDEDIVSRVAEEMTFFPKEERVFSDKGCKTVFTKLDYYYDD

Regarding `[N-]=[N+]=NCc1ccccc1C[C@]1(C(=O)NCc2ccccc2)N=C(c2ccc(OCCCO)cc2)O[C@H]1c1ccccc1N=[N+]=[N-]`, the composite z-score in [1] was 0.729; in experiment [6], 0.83; in [7], -0.287; with Torsin-1A (Homo sapiens) [8], -0.0818; with Torsin-1A (Homo sapiens) [9], 0.334; in [10] it was -0.46. The compound further showed a composite z-score in experiment [12] of -0.7. The z-score in experiment [2] was -4.38 (inactive); in [3] it was -0.144 (inactive); in experiment [4], 0.493 (inactive); in experiment [5], -0.951 (inactive); in experiment [11], 0.0901 (inactive); in experiment [13], 30.6 (active). Further, the z-score was 30.6 (active) in [14]; 2.72 (inactive) in [15]; 3.32 (inactive) in [16]; -0.275 in experiment [17]; -0.349 (inactive) in experiment [18]; -0.15 (inactive) in [19]. In experiment [20], this compound yielded a z-score of -1.66.
As to `COCCCNC(=O)[C@]1(Cc2ccccc2)N=C(c2ccc(OCCCO)cc2)O[C@@H]1c1ccccc1`, the composite z-score in [1] was 0.424; in [6] it was 0.661; in experiment [7], 0.142; in the experiment with Torsin-1A (Homo sapiens) [8], 0.445; with Torsin-1A (Homo sapiens) [9], 0.992; in [10], -0.521. The compound further showed a composite z-score in [12] of 0.301. The z-score in experiment [2] was -2.94 (inactive); in experiment [3] it was -0.0581 (inactive); in [4], 0.423 (inactive); in experiment [5] it was -1.36 (inactive); in [11], -1.43 (inactive); in experiment [13] it was 26.9 (active). Moreover, the z-score in [14] is 18.6 (active); in [15] it was 0.972 (inactive); in experiment [16], 2.34 (inactive); in experiment [17] it was -0.612; in [18], -1.04 (inactive); in experiment [19], 0.654 (inactive). Besides, in experiment [20], the z-score stood at 1.1.
As for `CCN1C(=O)[C@H]2[C@H]3[C@H](O)[C@H](O)CC(=NO[C@@H]4O[C@H](CO)[C@@H](O)[C@H](O)[C@H]4O)[C@@H]3CC[C@H]2C1=O`, the composite z-score in experiment [1] was -0.215; in experiment [6], -0.933; in experiment [7], -0.249; in the experiment with Torsin-1A (Homo sapiens) [8] it was 1.47; with Torsin-1A (Homo sapiens) [9] it was -0.213; in experiment [10] it was 0.365. Also, the composite z-score in [12] was -0.183. In addition, the z-score in experiment [2] was 0.499 (inactive); in experiment [3], 0.00567 (inactive); in experiment [4], -0.925 (inactive); in experiment [5], -0.951 (inactive); in experiment [11] it was 0.0871 (inactive); in experiment [13] it was 0.568 (inactive). Also, the z-score in experiment [14] was 0.283 (inactive); in experiment [15], -0.846 (inactive); in experiment [16], -0.0143 (inactive); in [17] it was 0.345; in experiment [18], 0.0968 (inactive); in [19], 0.303 (inactive). In experiment [20], this compound showed a z-score of -0.0261.
`CC(CCN1CCc2nc(-c3ccccc3)c(-c3ccccc3)cc2C1)=NOC[C@@H](C)[C@H](OCc1ccccc1)C(C)C`: the composite z-score was -0.492 in experiment [1]; -0.717 in experiment [6]; -0.261 in experiment [7]; -2.11 with Torsin-1A (Homo sapiens) [8]; -1.21 with Torsin-1A (Homo sapiens) [9]; -0.819 in [10]. Further, the composite z-score in [12] is -0.0464. Also, the z-score in experiment [2] is 0.232 (inactive); in experiment [3], -0.612 (inactive); in experiment [4], 2.07 (inactive); in experiment [5] it was -0.17 (inactive); in experiment [11] it was -0.268 (inactive); in experiment [13] it was 1.43 (inactive). In addition, the z-score in experiment [14] was 1.03 (inactive); in [15], 1.21 (inactive); in experiment [16], 0.637 (inactive); in [17] it was 0.116; in [18], 0.837 (inactive); in [19], -1.74 (inactive). The compound further registered a z-score in experiment [20] of -0.578.
As to `CCOC(=O)NN=C1C[C@@H](O)[C@@H](O)[C@@H]2[C@@H]3C(=O)N(C4CCCCC4)C(=O)[C@@H]3CC[C@H]12`, the composite z-score in experiment [1] is -0.064; in [6], -0.0615; in experiment [7], -0.111; with Torsin-1A (Homo sapiens) [8], 0.218; with Torsin-1A (Homo sapiens) [9], 0.568; in experiment [10] it was 0.369. Further, the composite z-score in [12] was -0.288. The z-score in experiment [2] was -0.779 (inactive); in experiment [3] it was 0.786 (inactive); in [4], 0.341 (inactive); in experiment [5], 0.174 (inactive); in [11], -1.02 (inactive); in experiment [13], 3.79 (inactive). In addition, the z-score in experiment [14] was 0.323 (inactive); in [15], 0.822 (inactive); in experiment [16], 0.574 (inactive); in experiment [17], -0.0238; in experiment [18], 2.18 (inactive); in [19], -1.17 (inactive). The z-score in experiment [20] is -1.46.
